Measurements: PubChem BioAssay AID2284352 (EPA ToxCast)
Inconclusive results are not listed. Activity calls are given as the source filed them. Rule for the calls: active = hit-call score of the fitted dose curve at least 0.9, where 1 is the maximum; inconclusive = response in the unintended direction; inactive = score below 0.9.

tested on: rainbow trout Peroxisome Proliferator-activated Receptor gamma (PPARg), gene 110528708; assay: ATG_rtPPARg_EcoTox2: Attagene TRANS-FACTORIAL EcoTox-2 HepG2 Assay for rainbow trout Peroxisome Proliferator-activated Receptor gamma (PPARg)
Description: ATG_EcoTox2 is a cell-based, multiplexed assay created by modifying the existing Attagene TRANS-FACTORIAL system to include a panel of nuclear receptors from some or all the following species: human (Homo sapiens), african clawed frog (Xenopus laevis), rainbow trout (Oncorhynchus mykiss), japanese medaka (Oryzias latipes), and zebrafish (Danio rerio). The ECOTOX2-FACTORIAL format uses HepG2, a human liver cell line, with measurements taken at 24 hours after chemical dosing in a 24-well plate. ATG_rtPPARg_EcoTox2 is one of 29 assay components calculated in the ATG_EcoTox2 assay. It is designed to make measurements of mRNA induction, a form of inducible reporter, as detected with fluorescence intensity signals by Reverse transcription polymerase chain reaction (RT-PCR) and Capillary electrophoresis technology.The assay endpoint ATG_rtPPARg_EcoTox2 was analyzed in the positive analysis fitting direction relative to DMSO as the negative control and baseline of activity. Using a type of inducible reporter, measures of mRNA for gain-of-signal activity can be used to understand the reporter gene at the transcription factor-level as they relate to the gene PPARg. Furthermore, this assay endpoint can be referred to as a primary readout, because this assay has produced multiple assay endpoints where this one serves a reporter gene function. To generalize the intended target to other relatable targets, this assay endpoint is annotated to the nuclear receptor intended target family, where the subfamily is non-steroidal.
Human liver HepG2 cells are transiently transfected with multiple reporter transcription units (MRTUs) in 6-well plates using FuGene 6 reagent (Roche; 3 ml FuGene/1 mg DNA). The MRTU constructs are regulated by a cis-regulating element (promoter). Each RTU expresses a GAL4-UAS that regulates the transcription of a nearby target reporter gene sequence. A major difference between the CIS and TRANS system is that in CIS activities of endogenous TFs are measured, whereas the TRANS assay evaluates changes in activities of exogenous, chimeric NR-Gal4 proteins. […] At the end of 24 hour incubation, total RNA was isolated using TriZol reagent (Invitrogen). The isolated RNA is then reverse-transcribed using oligo(dT) primer and Mo-MLV reverse transcriptase (Invitrogen) with DNAse I (Ambion) treatment for 30 min. The one-tenth of the produced cDNA was amplified by PCR using Taq DNA polymerase (Invitrogen) and two reporter sequence-specific primers. […] The fragments were purified using Qiaquick PCR columns (Qiagen), analyzed on an ABI 3130xL genetic analyzer (Applied Biosystems) with peak positions identified by using a set of X-rhodamine (ROX)-labeled MapMarker1000 molecular weight standards (BioVentures). […]

Q: How did the outcome turn out when C[C@]12C=CC(=O)C=C1CC[C@@H]1[C@@H]2C(=O)C[C@@]2(C)[C@H]1CC[C@]2(O)C(=O)CO was run?
A: The outcome was “inactive”.

Q: How did the outcome turn out when Cc1ccc(C)c(OCCCC(C)(C)C(=O)O)c1 was run?
A: The outcome was “inactive”.

Q: CC(C)(Oc1ccc(Cl)cc1)C(=O)O was tested. Which outcome did it give?
A: Its outcome is “inactive”.

Q: With CC(C)OC(=O)C(C)(C)Oc1ccc(C(=O)c2ccc(Cl)cc2)cc1 as the molecule, how does the outcome read?
A: Its outcome is “inactive”.
